Among the data in PubChem BioAssay are inhibition values, retold here.

Values without a mark were called inactive. Calls of active or inactive are those of the source.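 The calls were made as follows: active = inhibition at or above 50% relative to wild type and mutant plate controls; inactive = inhibition below 50%.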

The test can be described thus: inhibitors of Chlamydomonas gravitaxis, primary screen, whole organism, Chlamydomonas reinhardtii, WT vs cilia-less mutant, absorbance, 96-well (AID 463189).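 Also: 0% = wild type cc124 cells in DMSO and 100% = ciliumless bld1 mutant cells.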 The note with it: OD600 absorbance, 2 days, at 10 µM, hits give high values.
As a reminder, the inhibition is the drop in the measured response relative to a control, in per cent. As to `Cc1nc(N=Nc2ccc(C(=O)O)cc2)c(COP(=O)(O)O)c(C=O)c1O`, the inhibition was 8.14%.
Regarding `Nc1ncnc2c1ncn2C1CCCO1` (stereo not given), the inhibition was -5.2%.
For the compound `O=C(O)[C@H]1NCCC[C@H]1C(=O)O`, the inhibition is -0.478%.
The result for `CCCCCCCCCCCCCCCC(=O)OC(CC(=O)O)C[N+](C)(C)C` (stereo not given) reads 2.15%; that for `CC(N)C1CCC(C(=O)Nc2ccncc2)CC1` (stereo not given), 3.82%; that for `CC(=O)[C@@]1(O)CC[C@H]2[C@@H]3CCC4=CC(=O)CC[C@]4(C)[C@H]3CC[C@@]21C`, -1.04%.
On to `CC(C)C[C@H](NC(=O)[C@@H](O)[C@H](N)Cc1ccccc1)C(=O)O`, for which the inhibition was 3.44%.
The result for `NC1(C(=O)O)CCCCC1` reads -2.27%; that for `COC(=O)C1=C(C)NC(C)=C(C(=O)OCCN(C)Cc2ccccc2)C1c1cccc([N+](=O)[O-])c1` (stereo not given), -0.607%; that for `Oc1ccc(C2CNCCc3c2cc(O)c(O)c3Cl)cc1` (stereo not given), -6.72%.
The result for `Oc1ccc(O)cc1` reads 0.661%; that for `CCCCCC(O)CCCC(=O)O` (stereo not given), -1.48%; that for `NC1(C(=O)O)CCc2cc(C(=O)O)ccc21` (stereo not given), 4.42%.
Consider `CCCCNc1ccc(C(=O)OCCN(C)C)cc1`, for which the inhibition was 8.43%.
With `Cc1cc(C)c(/C=C2\C(=O)Nc3ccccc32)[nH]1` the figure was 25.9%.
Take `Nn1nnc2ccccc21`: the inhibition was 1.8%.
With `CN(C)CCC(c1ccccc1)c1ccccn1` (stereo not given) the figure was 7.99%.
With `C=CCc1ccccc1OCC(O)CN[C@]1(C)CCC[C@H](C(C)(C)NC(=O)CBr)C1` (stereo not given in full) the figure was 16.4%; with `OC[C@H]1O[C@@H](n2cnc3c(NC4CCCCC4)ncnc32)[C@H](O)[C@@H]1O`, 4.21%.
In the case of `C[C@]12CC[C@@H]3c4ccc(O)cc4CC[C@H]3[C@@H]1CC[C@@H]2O`, the inhibition is 5.14%.
With `CC(=O)Oc1ccccc1C(=O)O` the figure was -5.84%; with `Nc1nc2c(nc(Br)n2C2OC3COP(=O)(O)O[C@@H]3C2O)c(=O)[nH]1` (stereo not given in full), 2.8%; with `NC(=O)C(=O)O`, 0.681%.
The result for `Nc1cc(=O)[nH]c(N)n1` reads -17.2%; that for `COc1nc(C)nc(Cl)c1NC1=NCCN1`, 1.2%.
The result for `CCCN(CCc1ccccc1)C1CCc2c(O)cccc2C1` (stereo not given) reads 5.13%.
For the compound `NCCSSCCN`, the inhibition is 6.01%.
Take `CCCC(CCC)C(=O)O`: the inhibition is 2.56%.
Consider `CC(=O)[C@H]1CCC2C3CC=C4C[C@@H](OS(=O)(=O)O)CC[C@]4(C)C3CC[C@@]21C` (stereo not given in full), for which the inhibition is 4.69%.
`CCCCN1CCC(n2c(=O)[nH]c3ccccc32)CC1`: the inhibition was 4.67%.
With `C[N+](C)(C)CCO` the figure was 2.98%; with `CCCCCCCCCC[Si](C)(C)CCC(=O)NC(Cc1ccc(C)cc1)c1ccccc1` (stereo not given), 1.73%.
With `NC(=O)CC[C@H](N)C(=O)O` the figure was -13.2%; with `COc1cc2c(cc1OC)-c1cc(=Nc3c(C)cc(C)cc3C)n(C)c(=O)n1CC2`, 10.5%.
The result for `O=C(O)/C=C/C(O)c1ccc(Cl)cc1` (stereo not given) reads -3.97%; that for `CC12CC3CC(C)(C1)CC(N)(C3)C2`, 3.51%; that for `c1ccc2nc(C3=NCCN3)ccc2c1`, 108% (active).
For the compound `COc1ccccc1N1CCN(CCN(C(=O)c2ccc(I)cc2)c2ccccn2)CC1`, the inhibition was -3.47%.
With `NCCNS(=O)(=O)c1cccc2cnccc12`, the inhibition is -4.46%.
For `Cc1nc2c(OCc3ccccc3)cccn2c1CC#N`, the inhibition was 3.47%.
